Screen size: about 310,000 compounds; about 14,000 (4.5%) showed an effect of 50% or more. Effects have a minus sign here. This is one part of a sample in which strong results are shown more often than they occur.
biological target: human ether-à-go-go-related gene (hERG) potassium channel (human, UniProt Q12809); test: primary screen, population patch clamp on CHO cells stably expressing hERG; higher = less effect of the substance
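Also: peak tail current of the secondary pulse compared with the same well before compound.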

human ether-à-go-go-related gene (hERG) potassium channel, sequence (Q12809 whole entry, looked up): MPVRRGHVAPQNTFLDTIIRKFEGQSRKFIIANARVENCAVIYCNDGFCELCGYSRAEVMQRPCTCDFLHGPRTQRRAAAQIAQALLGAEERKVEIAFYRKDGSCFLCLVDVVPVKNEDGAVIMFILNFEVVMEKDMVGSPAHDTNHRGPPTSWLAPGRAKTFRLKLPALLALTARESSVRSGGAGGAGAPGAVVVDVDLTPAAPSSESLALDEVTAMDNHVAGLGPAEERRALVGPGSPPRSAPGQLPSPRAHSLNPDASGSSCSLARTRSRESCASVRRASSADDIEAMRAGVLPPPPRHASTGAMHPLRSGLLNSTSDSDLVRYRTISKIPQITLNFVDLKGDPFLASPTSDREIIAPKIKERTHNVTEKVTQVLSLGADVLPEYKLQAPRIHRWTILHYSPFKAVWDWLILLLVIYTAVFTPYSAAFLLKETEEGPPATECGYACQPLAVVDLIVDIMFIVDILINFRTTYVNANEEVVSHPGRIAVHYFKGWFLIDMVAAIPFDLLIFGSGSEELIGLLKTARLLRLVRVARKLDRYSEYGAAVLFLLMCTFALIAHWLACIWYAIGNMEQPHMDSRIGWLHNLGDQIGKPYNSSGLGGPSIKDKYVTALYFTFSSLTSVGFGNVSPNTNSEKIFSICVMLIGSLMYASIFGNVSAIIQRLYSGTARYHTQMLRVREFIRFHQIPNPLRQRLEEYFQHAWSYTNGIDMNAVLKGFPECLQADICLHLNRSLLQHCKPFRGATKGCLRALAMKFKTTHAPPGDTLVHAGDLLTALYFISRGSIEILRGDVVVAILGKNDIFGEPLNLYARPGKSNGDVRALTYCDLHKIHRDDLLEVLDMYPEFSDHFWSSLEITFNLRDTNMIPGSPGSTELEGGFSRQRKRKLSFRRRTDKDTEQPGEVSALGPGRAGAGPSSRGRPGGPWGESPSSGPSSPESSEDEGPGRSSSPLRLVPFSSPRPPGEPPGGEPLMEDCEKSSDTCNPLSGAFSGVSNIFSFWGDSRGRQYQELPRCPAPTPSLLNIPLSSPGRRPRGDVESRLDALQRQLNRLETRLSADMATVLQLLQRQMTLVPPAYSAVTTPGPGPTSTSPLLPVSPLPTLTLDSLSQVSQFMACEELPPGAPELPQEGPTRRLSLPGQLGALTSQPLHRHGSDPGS

Row | Structure (SMILES) | hERG current change (%, negative = inhibition) at 10uM [%]
1 | CCOc1ccccc1-n1c(SCC(=O)NC2CCCC2)nnc1-c1ccoc1C | -24
2 | CCOC(=O)c1c(-c2ccccc2)oc2ccc(OC)cc12 | 1.46
3 | COc1cccc(C2=NNC(=NCc3ccccc3)SC2)c1 | -42.6
4 | O=C(NC1CC(=O)N(c2ccc3c(c2)OCCO3)C1)N1CCCCC1 (stereo not shown) | 12.4
5 | O=C(c1cc2sccc2n1Cc1ccccc1)N1CCc2ccccc21 | -2.82
6 | O=C(NCc1ccco1)c1cccc(F)c1 | 6.59
7 | O=C(c1cccc(OC2CCN(Cc3cc(F)cc(F)c3)CC2)c1)N1CCCC1 | -34.9
8 | COc1ccc2[nH]c3c(NCCN(C(C)C)C(C)C)ncnc3c2c1 | -70.7
9 | Cc1cc(O)cc(=O)n1Cc1ccccc1 | 12
10 | COc1ccc(-c2nnc(SCC#CCO)o2)cc1OC | 4.93
11 | COc1cccc(N2CCN(S(=O)(=O)c3ccc4c(c3)CC(C)N4C(=O)C3CC3)CC2)c1 (stereo not shown) | 17.8
12 | COc1ccc(CCn2c(SCC(=O)Nc3cc(C)on3)nc3ccccc3c2=O)cc1OC | 0.454
13 | COCCn1c(SCC(=O)N2CCCCCC2)nc2c([nH]c3ccccc32)c1=O | -5.06
14 | CCn1c(-c2ccc(Cl)cc2)n[nH]c1=S | 13.2
15 | O=C(O)C1(NS(=O)(=O)c2ccc(F)c(Cl)c2)CCCCC1 | 7.65
16 | O=C(Cn1cnc([N+](=O)[O-])n1)N/N=C/c1ccccc1O | 14.4
17 | Cc1cnn(-c2cc(N/N=C/c3ccc(F)cc3)ncn2)c1 | 5.69
18 | O=C(NNS(=O)(=O)c1ccc([N+](=O)[O-])cc1)C(=O)Nc1cccc(C(=O)O)c1 | 11.9
19 | COc1ccc(NC(=O)C2CCCN(CCCc3ccccc3)C2)cc1OCC(C)C.O=C(O)/C=C/C(=O)O (stereo not shown) | -52.1
20 | COc1ccc(/C=C(\NC(=O)c2ccc(OC)c(OC)c2)C(=O)N2CCN(C)CC2)cc1 | -19.4

Row | Structure (SMILES) | hERG current change (%, negative = inhibition) at 10uM [%]
21 | COc1ccc(N2C(=O)CC(N3CCN(c4ccc(Cl)cc4)CC3)C2=O)cc1 (stereo not shown) | -4.94
22 | O=[N+]([O-])c1ccc(NCc2ccccn2)nc1 | -5.06
23 | Cc1ccc(S(=O)(=O)N2CCN(Cc3nc4ccccc4[nH]3)CC2)cc1C | -45.1
24 | O=C(CN(Cc1ccccc1)S(=O)(=O)c1ccccc1)N/N=C/c1ccc2c(c1)OCO2 | 8.28
25 | O=c1c(C=NCCCO)c(-c2ccccc2)[nH]n1-c1nc2ccccc2s1 | -72.6
26 | Cc1cccc(NC(=O)CCc2ccc(S(=O)(=O)NC3CCCCC3)cc2)c1 | 14.4
27 | O=C(NCCCn1ccnc1)c1cc(-c2cccnc2)nc2ccc(Br)cc12 | -45.1
28 | Cc1ccc(N2CC(C(=O)N3CCC(c4nc5ccccc5[nH]4)CC3)CC2=O)cc1C (stereo not shown) | -46.2
29 | CCCn1c(=O)c2ccccc2n2c(SCc3c(C(=O)OCC)oc4ccccc34)nnc12 | -43.5
30 | Nc1ccc(C(=O)OCc2ccncc2)cc1[N+](=O)[O-] | -28.7
31 | Cc1ccc2c(c1)[C@@H]1CN(C)CC[C@@H]1N2S(=O)(=O)c1ccc([N+](=O)[O-])cc1.Cl | -75
32 | COc1ccc(NC(=O)c2nnn(CC(=O)Nc3ccccc3OC)c2N)c(OC)c1 | 0.272
33 | COc1ccc2c(c1OC)C(=O)OC2C1c2c(cc3c(c2OC)OCO3)CCN1C.Cl (stereo not shown) | -1.88
34 | CCCCN(C)CCCNC(=O)C1CCC(CNS(=O)(=O)c2c(C)cc(C)cc2C)CC1 (stereo not shown) | -77.3
35 | Cc1ccnc(NC(=O)CCCc2ccccc2)c1 | 13
36 | CC1CCN(C(=O)C2CCN(CC(C)c3ccccc3)CC2)CC1.O=C(O)C(=O)O (stereo not shown) | -13.5
37 | CCC(C)c1ccccc1N1CC(C(=O)Nc2ccc(S(=O)(=O)N3CCOCC3)cc2)CC1=O (stereo not shown) | -9.78
38 | Br.Clc1ccc2nc(CN3CCCCC3)cn2c1 | -32.7
39 | CC(=O)N1N=C(c2ccc([N+](=O)[O-])cc2)CC1c1ccccc1Cl (stereo not shown) | -66
40 | O=[N+]([O-])c1cc(S(=O)(=O)N2CCCC2)ccc1OCCOc1ccccc1 | -32.4

Row | Structure (SMILES) | hERG current change (%, negative = inhibition) at 10uM [%]
41 | O=C(Nc1ccccc1)OC(CN1CCCCC1)C(F)(F)F (stereo not shown) | 6.17
42 | Cc1ccc(S(=O)(=O)c2cc3c(=O)n4ccccc4nc3n(C)c2=N)cc1C | -2.47
43 | CCOC(=O)C1(Cc2ccc(OC)cc2)CCN(C(=O)c2csc(C)n2)CC1 | 2.99
44 | CCN(CC(=O)Nc1ccc2c(c1)OCCO2)C(=O)/C=C/c1ccc(F)cc1 | -7.2
45 | Cn1c(CSCc2ccc(Cl)cc2)nnc1SCC(=O)Nc1nc2ccccc2s1 | 9.45
46 | COc1ccccc1-c1cc(C(=O)Nc2cc(C)nn2-c2ccccc2)no1 | 17
47 | Cc1cccc(NC(=S)NNC(=O)c2csc(C(C)C)c2)c1 | 2.52
48 | O=C(NCCc1ccc(Cl)cc1)C1CCCN1C(=O)Nc1ccccc1 (stereo not shown) | -11.5
49 | O=C(CN1CCN(C(=O)C2COc3ccccc3O2)CC1)Nc1ccccc1 (stereo not shown) | -66.2
50 | O=C(Nc1ccc2snnc2c1)N1CCSCC1 | 6.76
51 | CCOc1ccccc1NC(=O)COC(=O)CC(C)(C)CC1=NS(=O)(=O)c2ccccc2N1 | -60.5
52 | Clc1ccc2oc(-c3cccnc3)nc2c1 | -14.9
53 | CCCCc1c(C)nn(-c2nnc3c4ccccc4n(C)c3n2)c1C | -4.7
54 | CCOc1ccc(C(=O)OCC(=O)NCCNC(=O)COC(=O)c2ccc(OCC)cc2)cc1 | 13.8
55 | COc1ccc(CCNC(=O)COC(=O)/C=C/c2ccc(OCC#N)c(OC)c2)cc1OC | -17.1
56 | NC(=O)C1CCN(C(=O)Cc2ccc(-c3ccccc3)cc2)CC1 | 1.65
57 | CCn1c(=Nc2ccc(N3CCOCC3)cc2)ccc2ccccc21 | -66.8
58 | Cc1ccc(N(CCC#N)C(=O)COC(=O)c2cc(C)oc2C)cc1 | -15.3

— paper PMC4336329 (PLoS ONE, 2015)
